High-throughput results as filed in PubChem BioAssay.
Pf Dd2 inh – qHTS Primary assay for Inhibitors of Plasmodium falciparum Dd2 growth in vitro; Potency, µM (highest dose often 28.9 µM), inactives show top-dose activity, negative = inhibition, usual class: inhibitors; P. falciparum Dd2 growth, SYBR Green, 72 h; AID 1347417, 2020; actives 4.3% (n = 120,000); active = well fitted inhibition curve with a large enough effect;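 note: plate controls were DMSO vehicle for no effect and reference drug for full effect; nearly all actives have a fitted effect of over 65% in size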
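Infected erythrocytes (Dd2, 0.3% parasitemia, 2.5% hematocrit final) are added to compound in RPMI-1640/Albumax II medium, grown 72 h at 37C in low oxygen, then lysed with saponin/Triton-X containing SYBR Green and read by fluorescence.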
Active calls of the source: *; i = inactive; [ ] = another dose, or the depositor's remark. The sample as a whole holds a higher share of hits than the screen did. Potency is the fitted concentration of half-maximal effect.

SMILES	Pf Dd2 inh
CCOCC(=O)N1CCCn2ccnc2C1C(C)C (stereo not drawn)	-6%
CC[C@H]1CN(C(=O)Nc2cccc(OC)c2)CC[C@H]1CC(=O)NCc1ccccc1	13µM*
CCOC(=O)C1=C(C)N=C2SC=C(CC(=O)N3CCOCC3)N2C1c1cccc([N+](=O)[O-])c1 (stereo not drawn)	i
CCc1nc2c(NS(=O)(=O)c3cccnc3)cccn2n1	-8%
Cc1nc(-c2cccnc2)ncc1C(=O)N1CC[C@](C)(O)C(C)(C)C1	9%
O=C1CC2(CCN(Cc3cccc(-c4ccccc4)c3)C2)C(=O)N1 (stereo not drawn)	-19%
CCOC(=O)N1CCN(C(=O)CN(c2ccccc2F)S(=O)(=O)c2ccc(C)cc2)CC1	-16%
Cc1cc(-c2cc3c(cn2)CN(Cc2ccc4[nH]ccc4c2)CCN3)ccn1	-19%[44.1 µM]
CN1C[C@@H]2CCCN3CCC[C@@H]([C@H]23)[C@H]1CCCC(=O)NCCc1nc2ccccc2[nH]1	5%
Cc1cc2nc3n(c(=O)c2n1CC(=O)Nc1cccc(C(F)(F)F)c1)CCC3	-8%
Cc1ccc(C)c(Nc2nnc(-c3ccc(C)c(S(=O)(=O)N4CCN(C)CC4)c3)c3ccccc23)c1	16%
COc1cccc(CNC(=O)C2CCN(S(=O)(=O)c3c(C)noc3/C=C/c3cccs3)CC2)c1	6.3µM*
Cc1ccc(F)c(C(=O)N[C@H](Cc2ccccc2)C2CC(O)C2)c1Cl (stereo partly drawn)	-8%
CC1(C(=O)NCC2CC2)CCc2cnc(NCc3ccccc3)nc21 (stereo not drawn)	-12%[44.1 µM]
CCOc1ccc(NCc2cccn2-c2nnc(N3CCC(C(=O)NCCc4ccc(OC)c(OC)c4)CC3)s2)cc1	7.1µM*
COc1cc(Cl)c(C)cc1NC(=O)c1sc2nc(C)cc(C)c2c1N	4%
FC(F)(F)c1ccccc1CN1CCC2(CC1)CC(c1ccccc1)=NO2	i
CN1C(=O)CC(C(=O)O)C12CCN(Cc1nn(C)c3cccc(Cl)c13)CC2 (stereo not drawn)	1%
O=C(Cn1nc2c(cc1=O)CCCC2)NCCn1cnc2ccccc21	12%
O=C(O)C1CCc2nnc(C3CCN(C(=O)C4CCCCC4)CC3)n21 (stereo not drawn)	14%
COc1ccc(-c2nc(C(C)C)nc3c2CCN(C(=O)c2cccc(Cl)c2)CC3)cc1	5.6µM*
O=c1c2nc(NCc3ccccc3)ccc2ncn1Cc1ccccc1	i
COc1cccc(CC(=O)N2[C@@H]3CC[C@H]2CC(NC(=O)c2ccc(F)cc2)C3)c1 (stereo partly drawn)	i
O=C(c1cc(C2CC2)[nH]n1)N(Cc1ccc2c(c1)OCO2)C1CC1	-7%
COc1cccc(CCC(=O)N2CCCC(CO)(CC3CC3)C2)c1 (stereo not drawn)	-5%
SMILES	Pf Dd2 inh
COCCNC(=O)c1cc(-c2cnn(Cc3ccccc3)c2)cc2ncn(C)c12	25%[44.1 µM]
COc1cccc(C2CC(=O)Nc3cc4c(cc32)OCO4)c1OC(C)C (stereo not drawn)	12%
Cc1nn2c(c1-c1ccccc1Oc1ccccc1)N(C(=O)Cc1ccc(O)cc1)CCC2	8.9µM*
Cn1cc(CC(=O)N2CCCc3ncc(C(=O)Nc4cccc(C(F)(F)F)c4)cc32)c2ccccc21	i
CC(C)CNC(=O)C(NC(=O)c1ccccc1Cl)C1CCN(C(=O)c2ccc(Cl)cc2)CC1 (stereo not drawn)	i
Cn1cccc1CN1CCC2(C1)C(=NC1CCCC1)NC(=O)N2c1cc(F)cc(F)c1 (stereo not drawn)	8.9µM*
CN(CC1CCOCC1)C(=O)Nc1ccccc1Br	-25%
Cc1ccc(C(=O)N2CCCC3(CC(Cc4ccccc4)=NO3)C2)cc1 (stereo not drawn)	-9%
CCOc1ccccc1NC(=O)N1CCC(N2C(=O)C3(CCCC3)C2c2ccccc2)CC1 (stereo not drawn)	8.9µM*
CCC1=C(C(=O)OC)C(c2cc(OC)ccc2OC)N2C(CC(=O)NC3CC3)=CSC2=N1 (stereo not drawn)	i
Cc1ccc(OCC(=O)NCCC2CCN(C(=O)Nc3ccc(F)cc3)CC2)cc1	13µM*
CC1(C)[C@H](Cc2cc(CN3CCOCC3)on2)C[C@@H]1NCc1ccc(CO)o1	11%[44.1 µM]
COC(=O)[C@@H]1Cc2ncn(C(C)C)c2CN1S(=O)(=O)c1cccc2cccnc12	-21%[44.1 µM]
Cc1cccc(OCc2nnc(-c3ccccc3)o2)c1	-20%
CC(C(=O)NCC1CCOCC1)c1ccccc1 (stereo not drawn)	15%
CC(Cn1cccn1)C(=O)N1CCC2(CC1)Nc1ccccc1NC2=O (stereo not drawn)	-3%
O=C1CCN(C(=O)c2ccccc2)CCCC(C(=O)NCC2CC2)CCN1 (stereo not drawn)	23%
Cc1ccc(N2C[C@]34C=C[C@H](O3)C(C(=O)N(C)CCc3cn[nH]c3)C4C2=O)cc1C (stereo partly drawn)	3%
CCn1cc(CN2CCC(N3C(=O)C4(CCCC4)C3c3ccccc3)CC2)cn1 (stereo not drawn)	1.6µM*
Cc1noc2c(NCCCn3ccnc3)cc(-c3ccc(Cl)cc3)nc12	4.5µM*
COCCN1CCNc2nc(COc3ccc(Oc4ccccc4)cc3)n(Cc3ccccc3)c2C1=O	-9%
COc1ccc(CCC(=O)NCCC2CCN(C(=O)Nc3cc(F)cc(F)c3)CC2)cc1	-18%
Cc1noc(C2CCCCCN2C(=O)NCC(C)C)n1 (stereo not drawn)	16%
CN(C)c1ccc(CN2CCC3(COc4ccccc4C(=O)N3)C2)cc1 (stereo not drawn)	1%
O=C(c1cnc2c(c1)N([S+](=O)([O-])c1cccnc1)CCC2)N1CCC[C@@H]1c1ccc(F)cc1	-1%
SMILES	Pf Dd2 inh
CC(C)c1nc2c(c(-c3ccc(O)cc3)n1)CN(C(=O)Nc1ccc(Cl)cc1)CC2	11µM*
COc1ccc(Cl)cc1NC(=O)Cn1nnc(C(=O)NCc2cccs2)c1N	2%
CC(=O)Nc1cccc(OCc2nnc(C(=O)N3CCC[C@@H]3c3ccc(Br)cc3)n2Cc2ccccc2)c1	-22%
CC(C)N1CC[C@@H]2[C@H]1C(=O)NC[C@H](CCC(=O)NCc1cccs1)N2C	0%[44.1 µM]
CCCCn1cc(S(=O)(=O)c2ccc(C)c(C)c2)c(=O)c2cc(F)c(N(CC)CC)cc21	13µM*
COCCNC(=O)[C@@H]1CCC[C@@H](NCC2CC2)CN(C)C(=O)C1	0%[44.1 µM]
COc1ccc(-c2nn3c(=O)cc(CN4CCN(C(=O)COc5ccc(F)cc5)CC4)nc3s2)cc1	-7%
O=C(Nc1cccc(O)c1)c1cc(-c2ccccc2F)no1	-13%
OCCn1nc(-c2ccncc2)nc1CC12CC3CC(CC(O)(C3)C1)C2	2%
O=C(c1ccc2c(c1)OCO2)N1CCN2C(=O)N(Cc3ccccc3)C[C@H]2C1	-13%[44.1 µM]
COc1ccc2[nH]c(C(=O)N3CCC4(CC3)CC(c3nc(C)no3)N(C)C4)cc2c1 (stereo not drawn)	7.9µM*
CCCN1CCC2(Cc3ccccc3CN(C(C)=O)C2)C1 (stereo not drawn)	-3%
Cc1ccc(CCNC(=O)C2CCN(C(=O)c3nnn4c3COC(c3ccc(C)cc3)C4)CC2)cc1 (stereo not drawn)	i
Cc1ccsc1CN1CCc2nc(N3CCN(C)CC3)[nH]c(=O)c2CC1	i[5.79 µM]
Cn1nccc1C(=O)N1CC(c2ncc3c(-c4ccccc4)nccn23)C1	-16%[44.1 µM]
COc1cccc(N2CC(C(=O)NCCCc3ccccc3)NC2=O)c1 (stereo not drawn)	i
CCn1cc(-c2ccc(C)cc2)cc1C(=O)NCC1CCCO1 (stereo not drawn)	i
COc1ccc(OC)c(C2Nc3c(C)cc(C)cc3-c3cc(C)nn32)c1 (stereo not drawn)	0.25µM*
N#Cc1ccc(C(=O)N2CCCCCCNC(=O)CC2)cc1	1%
